From ChEMBL document CHEMBL1156829 come the findings set out here.

Several values for one entry are separate records, joined by “and”; a condition that tells them apart may be missing. Identical values can stand only once. In all, about 5,400 compounds were measured (“IFI”: median about 2, highest 2% from about 22 on). The list comes from a sample in which the highest values are over-represented; it also holds similar structures and randomly drawn compounds.

A short description of this experiment: NOVARTIS: Inhibition Frequency Index (IFI) - the number of HTS assays where a compound showed > 50% inhibition/induction, expressed as a percentage of the number of assays in which the compound was tested. The format is functional.
`CCSCCOC(=O)C1=C(C)NC2=C(C(=O)CCC2)C1c1ccc(OC)c(Br)c1` (centres undefined) came in with an IFI of 2.33%.
The same measure for `S=C(NN=Cc1ccccn1)NC1CC2C=CC1C2` (centres undefined): 19.7%; for `CC(C)CN1C(=O)c2ccccc2C(C(=O)Nc2ccc(C(C)C)cc2)C1c1cccs1` (centres undefined): 6.06%; for `CCOC(=O)N1CCN(C(=O)C(=O)NNC(=O)COc2ccc(Cl)cc2Br)CC1`: 0%.
Turning to `O=C(NC1CC1)C1CCN(c2cccc3c2C(=O)N(C2CCCCCCC2)C3=O)CC1`, the IFI amounted to 5.94%.
The same measure for `CCOC(=O)c1ccc2c(c1)[n+](CC)c(/C=C/N(C)c1ccccc1)n2CC`: 7.41%; for `Cc1nc([P+](c2ccccc2)(c2ccccc2)c2ccccc2)c(N2CCCCC2)o1`: 9.09%.
The figure for `CCCC1=[N+](CC(=O)c2ccc(C)cc2)CCn2c(C)ccc21` is 5.75%.
The same measure for `CC(=O)N(C1=C(N2CCOCC2)C(=O)c2ccccc2C1=O)c1ccc(I)cc1`: 18.7%.
For the compound `CN(C)c1ccc(C(=C2C=CC(=[N+](C)C)C=C2)c2ccc(N(C)C)cc2)cc1`, the IFI was 25.7%.
`CC(C)C[C@@H]1NC(=O)[C@@H](CC(C)C)NC(=O)[C@H](C(C)C)NC(=O)[C@H]2CSSC[C@@H](NC1=O)C(=O)N2`: the IFI is 25.9%.
With `COc1ccccc1CN1CCc2nc(-c3cnccn3)sc2C1`, the IFI was determined as 9.86%.
`CCCCCCC1CCC(O)(C(C)(O)C(=O)NC2C(=O)N3NCCCC3C(=O)N(O)C(COC)C(=O)NCC(=O)N3NCCCC3C(=O)N(O)C(C)C(=O)OC2C)OC1C` (centres undefined): the IFI was determined as 39.3%.
The figure for `Cc1cc(Nc2cccc3ccccc23)nc(Nc2cccc3ccccc23)n1` is 0%.
The same measure for `CCOC(=O)c1c(-c2ccc3c(c2)OCO3)[nH]c2cc(OC)ccc2c1=O`: 0%.
The figure for `CC[n+]1c(/C=C2\Sc3cc(C)ccc3N2CCO)ccc2ccccc21` is 15.4%; for `c1ccc(-c2cc(NCCCN3CCOCC3)nc(-c3ccccn3)n2)nc1` it is 15.4%.
For `COc1cc(C(=O)NCCc2ccccn2)ccc1OC1CCN(CC(c2ccccc2)c2ccccc2)CC1`, the IFI turned out to be 1.37%.
The figure for `O=C(CCl)Nc1ccc(OC(F)F)cc1` is 0%; for `COc1ccc(CN2CCOc3ccc(C(C)(O)CN(C)C)cc3C2)cc1C` (centres undefined) it is 0%.
As for `CCN1/C(=C/c2sc3cc(OC)c(OC)cc3[n+]2CC)C=Cc2ccccc21`, the IFI was determined as 23.1%.
The figure for `Oc1ccc(-c2ccnc3cc(Cl)ccc23)cc1CNCC1(O)CCCCC1` is 2.59%; for `Cn1c(=O)c(Cl)c2c3c(c(Cl)ccc31)C(=O)c1ccccc1-2` it is 3.03%; for `CCOC(=O)C1=C(C)NC2=C(C(=O)C(C(=O)OCC)C(c3ccccc3OC)C2)C1c1sccc1C` (centres undefined) it is 3.49%.
The same measure for `OCCCNc1cc(-c2ccccn2)nc(-c2ccccn2)n1`: 15.4%; for `CC(C)COc1ccc(C(=O)N/C(=C/c2ccccc2)C(N)=O)cc1`: 0%.
The compound `O=C(Nc1ccc(C2=NCCN2)cc1)c1ccc(-c2ccc(C(=O)Nc3ccc(C4=NCCN4)cc3)cc2)cc1` showed an IFI of 4.4%.
The figure for `Cn1nc(C(=O)NCc2ccccc2)c2c1CCN(Cc1cccc(O)c1)C2` is 1.22%; for `COc1ccc2c(c1)C(C)(CC#N)C(=O)N2C` (centres undefined) it is 1.51%; for `CCN1/C(=C/c2sc3ccc(-c4ccccc4)cc3[n+]2CCO)C=Cc2ccccc21` it is 7.14%.
The same measure for `CCCCOc1ccc(C(=O)Oc2ccccc2-c2nc3cc(C)ccn3c2NC(C)(C)CC(C)(C)C)cc1`: 4.67%; for `CCN1/C(=C/c2ccc3ccccc3[n+]2CC)Sc2c1ccc1ccccc21`: 24.1% and 14.3%.
`OCCCNc1cc(-c2ccnc(Nc3cccc(Cl)c3)n2)ccn1` returned an IFI of 30.8%.
The same measure for `COc1ccc(S(=O)(=O)N=C2C=C(Nc3ccccc3)C(=O)c3ccccc32)cc1`: 0%; for `O=S(=O)(c1ccccc1)N1CCN(CC2CNCCO2)CC1` (centres undefined): 1.41%.
The figure for `COc1ccc([N+](=O)[O-])cc1NC(=O)C(C)Nc1ccc(N(C)C)cc1` (centres undefined) is 6.25%; for `CC(C)(C)NC(=O)C(c1cccs1)N(CCCN1CCOCC1)C(=O)c1ccc(-c2ccccc2)[nH]1` (centres undefined) it is 3.26%; for `CC[n+]1c(/C=C2\Sc3ccc(C)cc3N2CCO)ccc2ccccc21` it is 15.4%.
Compound `CCCC[n+]1c(C=C2C=Cc3ccccc3N2CC)sc2ccccc21` registered an IFI of 11.1%.
For `Cc1ccn2c(NC(C)(C)CC(C)(C)C)c(-c3ccccc3OC(=O)c3ccc(C)c([N+](=O)[O-])c3)nc2c1`, the IFI worked out at 3.74%.
The same measure for `CC[n+]1c(/C=C/c2ccc(Cl)cc2)ccc2ccccc21`: 4.84%; for `Cc1oc2c(cc(NS(=O)(=O)c3ccc(F)cc3)c3ccccc32)c1C(=O)OCc1ccccc1`: 0%; for `CCCOC(=O)C1=C(C)NC2=C(C(=O)CC(c3ccc(Cl)cc3)C2)C1c1ccc(Br)cc1` (centres undefined): 3.57%.
The same measure for `CS[C@H]1SC[C@H]2C(=O)N(C)[C@@H](C(C)C)C(=O)OC[C@@H](NC(=O)c3cnc4ccccc4n3)C(=O)N[C@@H](C)C(=O)N(C)[C@@H]1C(=O)N(C)[C@@H](C(C)C)C(=O)OC[C@@H](NC(=O)c1cnc3ccccc3n1)C(=O)N[C@@H](C)C(=O)N2C`: 34.6%; for `O=C(Nc1nc(-c2ccccc2)cs1)c1ccccc1O`: 9.79%.
The same measure for `CC(=O)Nc1ccc(NC2=CC(=NS(=O)(=O)c3ccccc3)c3ccccc3C2=O)cc1`: 7.69%; for `CCN1/C(=C/c2sc3ccccc3[n+]2CC)C=Cc2cc(NC(C)=O)ccc21`: 7.69%; for `COc1ccc(S(=O)(=O)N(C)CCCNc2ccnc3cc(Cl)ccc23)cc1`: 10.2%.
The compound `O=C(NC(=C(Cl)Cl)[P+](c1ccccc1)(c1ccccc1)c1ccccc1)c1ccc(F)cc1` came in with an IFI of 27.3%.
The figure for `Cc1ccn(CC(=O)N2CCOc3c(cc(-c4csc5ccccc45)cc3OCCc3ccccn3)C2)n1` is 4%; for `COc1ccc(-c2nc(CN3CCCCC3)ccc2O)cc1` it is 0%.
The figure for `CSc1oc(C(C)(C)C)nc1[P+](c1ccccc1)(c1ccccc1)c1ccccc1` is 23.2%.
The figure for `O=C1C(Nc2ccc(O)cc2)=CC(=NS(=O)(=O)c2cccs2)c2ccccc21` is 23.1%; for `CCCN(CCC)[P+](CCC)(c1ccc([P+](CCC)(N(CCC)CCC)N(CCC)CCC)cc1)N(CCC)CCC` it is 3.7%; for `CC(=O)Nc1c(NCc2ccccc2)c2ccccc2sc1=O` it is 2.17%.
`Cc1c(-c2ccccc2)c2ccccc2n1CCc1ccc(C)[n+](C)c1`: the IFI worked out at 1.22%.
The figure for `Nc1c(C(=O)NCc2ccccc2)nnn1Cc1ccc(F)cc1Cl` is 0%; for `CCC(c1nc2ccccc2c(=O)n1-c1ccc(F)c(Cl)c1)N(CCc1ccccc1)C(=O)COc1ccccc1` (centres undefined) it is 1.87%; for `CCCN(C(=O)Nc1c(C(C)C)cccc1C(C)C)C(CC)c1nc2ccccc2c(=O)n1-c1cccc(C)c1` (centres undefined) it is 0.943%.
In the case of `Oc1c2c(nc3cc(-c4ccccc4)nn13)CCCC2`, the IFI is 7.14%.
The figure for `O=C1C(Sc2nnc[nH]2)=CC(=NS(=O)(=O)c2cccs2)c2ccccc21` is 25%; for `CCOc1ccc(-c2noc(-c3ccncc3)n2)cc1OCC` it is 0%; for `CCCCc1c(C)nc2c(OC)cccc2c1O` it is 0%.
The same measure for `CC(C(=O)NCCCN)N(Cc1ccccc1)S(C)(=O)=O` (centres undefined): 3.92%.
